# Laboratory results as given in PubChem BioAssay AID743279 (National Center for Advancing Translational Sciences (NCATS), 2014).
# Among all 360,000 compounds or so, about 17,000 (4.7%) were called active. Not shown: some 5% with an inconclusive outcome. For the sample, actives were picked, then their nearest neighbours and some compounds at random. Values without a mark were called inactive. No stated cut-off is given here; in the data, active means activity change below about -50%; inconclusive means mostly about -30% to -49%; inactive means weaker than that.
# Assay: qHTS for Inhibitors of Inflammasome Signaling: IL-1-beta AlphaLISA Primary Screen
# Conditions: THP-1 LPS/ATP IL-1B secretion, 16 h; at 57.5 µM, stronger effect = lower value
# How it was run: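 Secreted IL-1B measured by AlphaLISA bead assay after 16 h compound exposure of THP-1 cells; compounds (final up to 57.5 uM) added 1 h before LPS (250 ng/mL) and ATP (1.25 mM) stimulation; lower signal means less secretion.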
# On the % scale 0 is the no-effect control and ±100 the full control effect.
row,Structure (SMILES),activity change
1,C/C=C/c1ccc(OCCOc2ccc(C=O)cc2OC)c(OC)c1,3.9%
2,O=S1(=O)CC(N2CCN(CCO)CC2)CN1C1CCCC1 (centres undefined),-8.55%
3,CCCOC1CCCN(C(=O)c2cc(COc3cncc(Cl)c3)on2)C1 (centres undefined),0%
4,CC(CC(=O)N1CCN(S(=O)(=O)c2ccccc2)CC1)n1cncn1 (centres undefined),-19.9%
5,COc1ccc(OCc2cc(C(=O)N3CCCC3)no2)c2ccccc12,0%
6,CC(CO)NCC12CC3CC(CC(C3)C1)C2 (centres undefined),4.35%
7,Cc1ccc(C(=O)NNC(=O)OC(C)(C)C)c(Cl)c1,-7.82%
8,Cc1cc(C(=O)CCl)c(C)n1CC1COc2ccccc2O1 (centres undefined),-68.9% (active)
9,CCOC(=O)C1CCCN(C(=O)c2cccc3ccccc23)CC1 (centres undefined),61.7%
10,O=c1c2c(-c3ccccc3)ccnc2[nH]n1-c1ccccc1,-16.4%
11,CC(/C=N/NC(=O)c1cc(-c2ccc3ccccc3c2)n[nH]1)=C\c1ccco1,-29.4%
12,Fc1ccc2[nH]c3c(N4CCN(Cc5ccc6c(c5)OCO6)CC4)ncnc3c2c1,-94.7% (active)
13,COCOc1cccc(CN2CCC(C)(Oc3ccc(SC)cc3)C2)c1 (centres undefined),-9.11%
14,COc1ccccc1-c1nn(Cc2ccccc2)cc1C(=O)N1CCN(c2ncccn2)CC1,1.02%
15,CN(C)CCCN(C(=O)c1ccc(S(=O)(=O)N2CCCCCC2)cc1)c1nc2ccc(Br)cc2s1,-101% (active)
16,Cn1cnnc1SCC(=O)Nc1ccc(N2CCOCC2)cc1,19.7%
17,COc1cc(/C=C/C(=O)N2c3ccccc3Sc3ccc(C(F)(F)F)cc32)cc(OC)c1OC,-1.9%
18,COc1ccc(CCN(C(=O)COc2ccccc2)c2nc(-c3ccccc3)cs2)cc1OC,-19.6%
19,N#C/C(=C/c1cccc([N+](=O)[O-])c1)c1nnc2n1CCCCC2,-112% (active)
20,COc1ccc(-c2csc3ncnc(N4CCN(S(=O)(=O)c5cccc(F)c5)CC4)c23)cc1,-1.57%
21,CC1C(=O)N(Cc2cn(Cc3ccco3)nn2)CCS(=O)(=O)N1Cc1ccc(-c2cccc(CO)c2)cc1 (centres undefined),-17.1%
22,C=CCC[C@H](Cc1ccc(F)cc1)C(=O)OC[C@H](C)NC(=O)[C@H](CC=C)CC(=O)N(CCO)Cc1ccccc1,-17.2%

row,Structure (SMILES),activity change
1,CCc1oc(-c2ccc(OC)cc2)c(C(=O)OCCCCCO)c1C(C)OCCO (centres undefined),-1.94%
2,O=C1NC[C@H](CCCCN2C[C@H](Cc3ccccc3)N(Cc3ccccc3)C(=O)C2=O)N(CCc2ccc(O)cc2)C1=O,0%
3,O=C(NCCc1cccc(F)c1)C1CC(O)CN1C(=O)Nc1ccccc1 (centres undefined),22.4%
4,CC(=O)NCC(=O)N1CCCC(C(=O)c2ccc3c4c(cccc24)CC3)C1 (centres undefined),-13.3%
5,NS(=O)(=O)c1ccc(CCNc2nc(C(F)(F)F)nc3ccccc23)cc1,-29.6%
6,COC(=O)Cc1c(-c2[nH]c3ccccc3c2CC(=O)OC)[nH]c2ccccc12,0%
7,COc1ccc(CN2C(=O)C(CC(=O)NCCCCc3ccccc3)CC(C(=O)N3CCOCC3)=C2C)cc1 (centres undefined),-11%
8,CCC1CCCCN1C(=O)CSc1nc2c(c(=O)n(C)c(=O)n2C)n1C (centres undefined),2.3%
9,C[C@H]1CN([C@@H](C)CO)C(=O)CCCn2cc(nn2)CO[C@@H]1CN(C)S(=O)(=O)c1ccc(-n2cccn2)cc1,-21.5%
10,Cc1ccc2c(c1)C1CN(C)CCC1N2C(=S)Nc1ccc(OC(F)F)cc1 (centres undefined),-62.4% (active)
11,Cc1ccc(OCCNC(=O)c2cccc(S(=O)(=O)N3CCN(Cc4ccccc4)CC3)c2)cc1,-14.6%
12,COc1ccccc1Cc1c(-c2ccc(Cl)cc2)nc2ccc(Cl)cn12,16.9%
13,Cc1cc(N2CCN(c3ccc(F)cc3)CC2)n2ncnc2n1,-4.74%
14,CCc1nc2c(OCc3ccc(F)c(F)c3)cccn2c1N(C)C(=O)c1ccco1,10.9%
15,COc1ccc(C(=O)NC2CCCc3c2cnn3-c2cccc(C)c2C)c(OC)n1 (centres undefined),-78.6% (active)
16,COc1ccc(-c2cc(C(F)(F)F)nc(SCCC(=O)NCc3ccco3)n2)cc1,-20.3%
17,Cc1cc(C)nc(S/C=C/C(=O)c2ccccc2)n1,-104% (active)
18,CCC(C)(C)n1nnnc1C(c1cccs1)N1CCN(c2nc3ccccc3s2)CC1 (centres undefined),-62.8% (active)
19,CC(OC(=O)c1ccc2ccccc2n1)C(=O)c1ccccc1 (centres undefined),14.9%
20,Cc1ccc(S(=O)(=O)N2CCC(C(=O)N3CCCCCCC3)CC2)cc1,-8.84%
21,CCOc1ccc(C(=O)Nc2cccc(-c3ccc4nncn4n3)c2)cc1,0%
22,COc1ccc(NC(=O)C(Br)C(C)C)cc1 (centres undefined),-18.5%
